Records with an inconclusive call do not appear. Activity calls are given as the source filed them. Unless noted, calls follow the shape of the dose curve; as a rule, active = well fitted curve in the direction sought with a large enough effect; inconclusive = small, poorly fitted or top-dose-only effect, or another doubt; inactive = no such curve, though single readings can be large; an effect the other way counts as inactive or inconclusive.
How the values were obtained:
[1] = target: Lysosomal acid glucosylceramidase (Homo sapiens) (UniProt P04062); test: Glucocerebrosidase-p2 (AID 348; in the data active = potency below about 10 µM; also: potency is read from the fitted curve at half-maximal effect); conditions: purified GBA, blue fluorogenic substrate, 40 min
Lysosomal acid glucosylceramidase (Homo sapiens), sequence (P04062 whole entry, looked up): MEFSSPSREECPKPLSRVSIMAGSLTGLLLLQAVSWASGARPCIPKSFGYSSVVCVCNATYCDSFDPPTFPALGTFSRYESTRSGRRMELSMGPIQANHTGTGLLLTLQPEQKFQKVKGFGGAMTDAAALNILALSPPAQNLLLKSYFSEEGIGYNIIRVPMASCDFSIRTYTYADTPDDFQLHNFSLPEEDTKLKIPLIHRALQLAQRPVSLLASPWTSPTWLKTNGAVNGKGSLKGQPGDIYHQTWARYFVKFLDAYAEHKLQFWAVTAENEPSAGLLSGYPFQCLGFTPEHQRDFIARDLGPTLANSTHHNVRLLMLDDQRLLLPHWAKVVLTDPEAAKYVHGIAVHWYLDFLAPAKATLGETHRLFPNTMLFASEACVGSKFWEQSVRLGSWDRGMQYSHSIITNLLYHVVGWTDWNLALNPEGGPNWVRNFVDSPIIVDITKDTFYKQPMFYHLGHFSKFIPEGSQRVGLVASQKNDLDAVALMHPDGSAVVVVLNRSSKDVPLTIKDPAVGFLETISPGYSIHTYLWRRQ
In short: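 Normal human glucocerebrosidase (0.2 nM) with blue fluorogenic substrate (80 uM final) in citrate/phosphate pH 5.9 with 10mM sodium taurocholate, 0.01% tween-20; 40 min RT, NaOH/glycine stop; fluorescence Ex 365/Em 440; AC50 from a titration from 0.6 nM upwards.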

[2] = AP1 Signaling Pathway (AID 357; active = well fitted curve in either direction with a large enough effect, not every such curve was filed as active;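 also: ME-180 reporter cells stimulated with EGF at its EC50 level; % is scaled to controls: 0 for no effect and ±100 for the full control effect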); conditions: ME-180 AP-1-bla reporter, EGF-induced, beta-lactamase ratio, 5 h; at 7.69 µM (top of the series) unless noted
In short: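 First, ME-180 AP-1-bla cells were cultured overnight at 37 °C in low-serum Opti-MEM. Next, titrated compounds with EC50 EGF were incubated 5 hours. Finally, CCF4 was added for 2.5 hours and the 460/530 nm ratio recorded.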

[3] = target: Cytochrome P450 1A2 (Homo sapiens) (UniProt P05177); test: p450-cyp1a2 (AID 410; calls by dose curve; also: potency is read from the fitted curve at half-maximal effect); conditions: recombinant CYP1A2, luciferin-ME demethylation, luminescence; series mostly up to 57 µM
Cytochrome P450 1A2 (Homo sapiens), sequence (P05177 whole entry, looked up): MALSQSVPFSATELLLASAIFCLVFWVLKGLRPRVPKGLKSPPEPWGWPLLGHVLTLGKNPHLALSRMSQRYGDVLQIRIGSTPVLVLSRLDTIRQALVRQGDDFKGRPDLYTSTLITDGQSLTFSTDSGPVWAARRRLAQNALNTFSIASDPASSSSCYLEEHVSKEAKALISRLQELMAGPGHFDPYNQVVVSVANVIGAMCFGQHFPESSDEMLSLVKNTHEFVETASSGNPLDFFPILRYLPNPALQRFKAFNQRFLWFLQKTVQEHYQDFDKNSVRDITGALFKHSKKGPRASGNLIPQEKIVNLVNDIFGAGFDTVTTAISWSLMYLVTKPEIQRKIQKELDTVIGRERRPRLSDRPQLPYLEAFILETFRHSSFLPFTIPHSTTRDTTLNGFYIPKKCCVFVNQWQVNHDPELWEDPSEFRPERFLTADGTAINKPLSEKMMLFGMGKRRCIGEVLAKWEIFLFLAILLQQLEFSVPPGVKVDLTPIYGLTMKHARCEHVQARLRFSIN
In short: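 20nM CYP1A2, 100uM Luciferin-ME (=Km), 100mM KPO4; cpd 10 min RT; +NADPH regen, 60 min RT; stop/detect 20 min; luminescence. Normalized to furafylline 57 uM = full inhibition.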

[4] = NFAT Signaling Pathway (AID 444; active = well fitted curve in either direction with a large enough effect, not every such curve was filed as active;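 also: carbachol stimulus at about its EC50 of 1 µM final; % is scaled to controls: 0 for no effect and ±100 for the full control effect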); conditions: Jurkat NFAT-bla M1, carbachol, beta-lactamase ratio, 5 h; at 7.69 µM (top of the series) unless noted
In short: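 Jurkat cells with NFAT-driven β-lactamase reporter and co-expressed M1 receptor, stimulated with carbachol (final 1 uM, ~EC50), compound titration, 5 h at 37 °C. CCF4 loaded 1 h at RT; 460/530 nm ratio gave %activity and AC50.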

[5] = Stat Signaling Pathway (AID 446; active = well fitted curve in either direction with a large enough effect, not every such curve was filed as active;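 also: ME-180 cervical cancer cells given 40 pM IL-6 alongside compound; SIE-controlled beta-lactamase reporter measured as 460/530 nm FRET emission ratio; % is scaled to controls: 0 for no effect and ±100 for the full control effect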); conditions: ME-180 (cervical carcinoma) SIE beta-lactamase reporter, IL-6 stimulated, 5 h; at 7.69 µM (top of the series) unless noted
In short: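 Compound effects on IL-6-induced STAT reporter activity were measured in ME-180 cells. After overnight culture, cells were co-treated with 40 pM IL-6 for 5 hrs before beta-lactamase substrate loading at room temperature.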

[6] = target: Glucocorticoid receptor (Homo sapiens) (UniProt P04150); test: GR-GFP Redistribution (AID 450;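 active = compounds whose dose series gives a full or clear partial fitted curve of increased nuclear translocation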; also: potency is read from the fitted curve at half-maximal effect); conditions: U2OS GR-GFP nuclear translocation, laser cytometry, 2 h
Glucocorticoid receptor (Homo sapiens), sequence (P04150 whole entry, looked up, the tested form may be a part): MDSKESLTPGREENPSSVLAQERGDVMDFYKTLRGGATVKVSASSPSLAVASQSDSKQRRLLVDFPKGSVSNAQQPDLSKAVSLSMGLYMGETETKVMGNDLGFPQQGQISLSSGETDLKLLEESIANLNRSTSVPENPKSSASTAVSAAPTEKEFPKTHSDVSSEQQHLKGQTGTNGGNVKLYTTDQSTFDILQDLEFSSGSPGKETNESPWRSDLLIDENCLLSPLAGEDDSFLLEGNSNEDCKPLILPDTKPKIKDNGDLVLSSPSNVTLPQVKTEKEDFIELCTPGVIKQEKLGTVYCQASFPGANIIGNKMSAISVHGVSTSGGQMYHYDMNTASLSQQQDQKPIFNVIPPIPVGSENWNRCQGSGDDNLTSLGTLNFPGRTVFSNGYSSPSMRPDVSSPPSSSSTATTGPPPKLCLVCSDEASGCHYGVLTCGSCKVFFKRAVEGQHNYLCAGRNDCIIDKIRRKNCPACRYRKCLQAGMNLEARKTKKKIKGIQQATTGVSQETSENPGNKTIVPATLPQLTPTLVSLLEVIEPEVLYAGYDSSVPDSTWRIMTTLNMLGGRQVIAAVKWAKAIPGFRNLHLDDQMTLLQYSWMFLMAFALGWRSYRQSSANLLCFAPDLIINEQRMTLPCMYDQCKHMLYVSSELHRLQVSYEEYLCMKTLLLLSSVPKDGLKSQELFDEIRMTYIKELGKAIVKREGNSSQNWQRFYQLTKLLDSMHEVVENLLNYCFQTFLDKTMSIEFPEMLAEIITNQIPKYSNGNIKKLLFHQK

[7] = target: Mitogen-activated protein kinase 10 (Mus musculus) (UniProt Q61831); test: JNK3 AlphaScreen Assay (AID 530; active = well fitted curve in either direction with a large enough effect, not every such curve was filed as active;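 also: kinase came from lysate of stimulated human HepG2 cells; signal reports phosphorylation of biotinylated GST-cJun 1-79 at Ser73 with 10 µM ATP; % is scaled to controls: 0 for no effect and ±100 for the full control effect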); conditions: JNK3 lysate, c-Jun phosphorylation; series mostly up to 57.1 µM
In short: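 HepG2 lysate (IL-1b/TNFa pre-activated) + biotin-GST-cJun 1-79 + anti-pSer73 cJun; cpd titration, 15 min RT; ATP 10 uM start; Tris pH 7.6, MgCl2, DTT, vanadate; beads in EDTA buffer; AlphaScreen.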

[8] = qHTS Assay for Lipid Storage Modulators (AID 1519; calls by dose curve); conditions: Drosophila S3 cells, BODIPY lipid droplet/cell ratio, laser cytometry, cells loaded with oleic acid; for activity change, negative = inhibition: at 57.5 µM (top of the series)
In short: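 Cells seeded at 5,000 per well were treated with compounds over a concentration series and loaded with oleic acid (400 uM, as added). Lipid droplet fluorescence (488 nm excitation, 500-530 nm channel) was read by laser-scanning cytometry and normalized to 20 uM Triacsin C.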

[9] = target: Dual specificity protein kinase CLK4 (Homo sapiens) (UniProt Q9HAZ1); test: qHTS Assay for Inhibitors of CDC-like Kinase 4 (Kinase-Glo Assay) (AID 1770); conditions: recombinant Clk4, Kinase-Glo ATP depletion luminescence; series mostly up to 66.7 µM; also: potency is read from the fitted curve at half-maximal effect; nearly all actives have a fitted effect of over 65% in size
Dual specificity protein kinase CLK4 (Homo sapiens), sequence (Q9HAZ1 whole entry, looked up): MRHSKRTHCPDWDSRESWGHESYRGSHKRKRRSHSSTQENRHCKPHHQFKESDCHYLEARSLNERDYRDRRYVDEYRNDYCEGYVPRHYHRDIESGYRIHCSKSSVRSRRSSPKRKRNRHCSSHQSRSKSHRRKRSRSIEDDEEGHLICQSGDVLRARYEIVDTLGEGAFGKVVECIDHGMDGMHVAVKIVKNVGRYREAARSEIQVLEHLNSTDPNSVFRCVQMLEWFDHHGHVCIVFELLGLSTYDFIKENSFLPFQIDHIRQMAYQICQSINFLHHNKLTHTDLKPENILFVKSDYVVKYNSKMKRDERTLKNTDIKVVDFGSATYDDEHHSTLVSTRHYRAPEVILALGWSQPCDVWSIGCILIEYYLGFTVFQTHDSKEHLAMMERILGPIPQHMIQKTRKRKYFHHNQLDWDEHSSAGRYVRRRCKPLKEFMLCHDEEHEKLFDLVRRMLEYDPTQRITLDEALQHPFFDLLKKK
In short: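 Substrate mix (RS peptide 100 uM, ATP 1 uM) dispensed, compound pinned in, then Clk4 added to 25 nM final. Incubated 4.5 h at RT; Kinase-Glo reagent added, luminescence read after 5 min.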

[10] = target: Dual specificity protein kinase CLK4 (Homo sapiens) (UniProt Q9HAZ1); test: qHTS Assay for Inhibitors of CDC-like Kinase 4 (ADP-Glo Assay) (AID 1771); conditions: recombinant CLK4, ADP-Glo luminescence; series mostly up to 80 µM; also: potency is read from the fitted curve at half-maximal effect; nearly all actives have a fitted effect of over 70% in size
In short: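 25 nM Clk4, 100 uM RS peptide, 1 uM ATP (final); 2 mM MgCl2, 0.5 mM EGTA, 2.5 mM DTT, 0.01% Triton X-100; 1 hr RT. ADP-Glo readout: ATP depletion 45 min, conversion/luciferase 30 min, luminescence.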

[11] = target: Ubiquitin carboxyl-terminal hydrolase 1 (Homo sapiens) (UniProt O94782); test: Inhibitors of USP1/UAF1: Pilot qHTS (AID 504865); conditions: purified USP1/UAF1, Ub-rhodamine cleavage fluorescence; series mostly up to 54.9 µM;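 also: rhodamine fluorescence freed from ubiquitin-rhodamine substrate followed over time; top concentration of the series differs between compounds; % is scaled to controls: 0 for no effect and ±100 for the full control effect; nearly all actives have a fitted effect of over 35% in size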
Ubiquitin carboxyl-terminal hydrolase 1 (Homo sapiens), sequence (O94782 whole entry, looked up): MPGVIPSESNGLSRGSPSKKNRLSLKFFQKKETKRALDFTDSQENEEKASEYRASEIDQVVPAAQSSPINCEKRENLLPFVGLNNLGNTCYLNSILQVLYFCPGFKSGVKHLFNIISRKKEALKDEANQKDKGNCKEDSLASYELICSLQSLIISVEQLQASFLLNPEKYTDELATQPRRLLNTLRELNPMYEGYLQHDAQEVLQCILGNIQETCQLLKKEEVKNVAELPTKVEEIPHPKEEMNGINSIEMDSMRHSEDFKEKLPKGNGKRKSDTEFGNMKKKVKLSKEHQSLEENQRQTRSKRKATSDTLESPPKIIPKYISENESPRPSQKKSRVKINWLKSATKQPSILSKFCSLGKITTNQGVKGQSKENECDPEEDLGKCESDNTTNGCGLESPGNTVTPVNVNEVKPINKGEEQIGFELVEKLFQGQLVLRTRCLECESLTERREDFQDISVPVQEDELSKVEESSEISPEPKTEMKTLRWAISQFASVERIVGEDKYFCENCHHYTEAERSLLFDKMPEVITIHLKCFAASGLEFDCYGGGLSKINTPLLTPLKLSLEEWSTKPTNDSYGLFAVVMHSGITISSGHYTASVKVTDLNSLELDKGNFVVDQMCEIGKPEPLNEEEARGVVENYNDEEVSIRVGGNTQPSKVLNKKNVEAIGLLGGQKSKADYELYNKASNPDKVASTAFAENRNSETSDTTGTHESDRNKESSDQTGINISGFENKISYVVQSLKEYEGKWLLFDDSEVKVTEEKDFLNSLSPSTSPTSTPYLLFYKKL
In short: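 In 50mM HEPES pH 7.8 containing 0.5mM EDTA, 1mM TCEP, 0.1 mg/ml BSA and 0.01% Tween-20, 1nM USP1/UAF1 is exposed to compound for 15 min, then Ub-Rho (150nM final) is added and fluorescence is read over time.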

[12] = Primary qHTS for small molecule stabilizers of the endoplasmic reticulum resident proteome: Secreted ER Calcium Modulated Protein (SERCaMP) assay (AID 1508630); conditions: SH-SY5Y GLuc-SERCaMP (Gaussia luciferase released on ER calcium loss) secretion, thapsigargin, luminescence; series mostly up to 38.4 µM; also: % is scaled to controls: 0 for no effect and ±100 for the full control effect
In short: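 The SH-SY5Y reporter protocol was run at 3 concentrations up to 38.3 uM (primary) or 11 concentrations (follow-up): 16 h compound, 100 nM thapsigargin for 4 h, then extracellular luciferase luminescence.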

[13] = target: Glucocorticoid receptor (Homo sapiens) (UniProt P04150); test: GR-EFC Redistribution (AID 451; calls by dose curve; also: potency is read from the fitted curve at half-maximal effect); conditions: CHO-K1 GR-EFC translocation, beta-gal luminescence, 2 h
In short: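 CHO-K1 cells expressing nuclear EA and GR-ED fragments of b-gal; compounds titrated up to 46 uM final, 2 h at 37 C. GR nuclear translocation read as complemented b-gal luminescence after 1 h RT detection.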

[14] = target: 3',5'-cyclic-AMP phosphodiesterase 4B (Homo sapiens) (UniProt Q07343); test: qHTS Assay for Inhibitors of PDE-IV (AID 607; active = well fitted activation curve with a large enough effect in the main read-out, with a control signal flat, not every such curve was filed as active; also: % of control where 0% means no effect); conditions: HEK293 ACTOne CNG channel cells, membrane potential fluorescence; series mostly up to 22.9 µM
3',5'-cyclic-AMP phosphodiesterase 4B (Homo sapiens), sequence (Q07343 whole entry, looked up): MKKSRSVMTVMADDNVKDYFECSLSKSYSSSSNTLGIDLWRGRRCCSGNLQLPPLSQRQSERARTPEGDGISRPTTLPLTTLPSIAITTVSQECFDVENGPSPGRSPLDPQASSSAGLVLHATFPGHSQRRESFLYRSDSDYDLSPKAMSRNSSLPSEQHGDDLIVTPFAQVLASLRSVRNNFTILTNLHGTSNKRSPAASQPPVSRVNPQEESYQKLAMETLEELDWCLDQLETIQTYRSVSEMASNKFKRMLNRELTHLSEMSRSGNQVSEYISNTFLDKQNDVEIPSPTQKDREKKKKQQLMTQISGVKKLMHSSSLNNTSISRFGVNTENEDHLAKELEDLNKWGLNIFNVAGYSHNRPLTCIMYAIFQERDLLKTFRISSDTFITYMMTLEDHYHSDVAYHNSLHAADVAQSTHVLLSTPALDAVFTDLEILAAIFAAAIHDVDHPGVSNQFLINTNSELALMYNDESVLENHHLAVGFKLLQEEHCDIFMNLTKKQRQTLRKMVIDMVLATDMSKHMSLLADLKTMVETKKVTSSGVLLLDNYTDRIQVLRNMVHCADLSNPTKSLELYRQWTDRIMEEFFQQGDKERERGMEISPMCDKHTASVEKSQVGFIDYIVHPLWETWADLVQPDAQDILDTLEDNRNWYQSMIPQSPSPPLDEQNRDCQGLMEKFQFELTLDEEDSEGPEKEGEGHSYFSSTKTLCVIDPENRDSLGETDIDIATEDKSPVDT
In short: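 ACTOne HEK293 cells carry a modified cAMP-gated CNG channel and express endogenous PDE4; plated 1000 cells/well, compounds up to 22.9 uM final. Membrane-potential dye fluorescence (ex 535/em 590) was read; parental cells received 10 uM forskolin + 100 uM RO 20-1724.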

[15] = target: Dual specificity protein kinase CLK4 (Homo sapiens) (UniProt Q9HAZ1); test: qHTS Assay for Inhibitors of CDC-like Kinase 4 (ADP-FP Assay) (AID 1795); conditions: Transcreener ADP fluorescence polarization; series mostly up to 50 µM; also: potency is read from the fitted curve at half-maximal effect; nearly all actives have a fitted effect of over 60% in size
In short: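 Clk4 6.25 nM; RS peptide 100 uM; ATP 1 uM; 25 mM Tris pH 7.5, 10 mM MgCl2; 1 h reaction. ADP detected via antibody/orange tracer FP displacement; TG003 positive control.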

[16] = target: Cytochrome P450 3A4 (Homo sapiens) (UniProt P08684); test: qHTS Assay for Activators of Cytochrome P450 3A4 (AID 885); conditions: recombinant CYP3A4, Luciferin-PPXE luminescence, 60 min; series mostly up to 57.1 µM; also: nearly all actives have a fitted effect of over 65% in size
Cytochrome P450 3A4 (Homo sapiens), sequence (P08684 whole entry, looked up): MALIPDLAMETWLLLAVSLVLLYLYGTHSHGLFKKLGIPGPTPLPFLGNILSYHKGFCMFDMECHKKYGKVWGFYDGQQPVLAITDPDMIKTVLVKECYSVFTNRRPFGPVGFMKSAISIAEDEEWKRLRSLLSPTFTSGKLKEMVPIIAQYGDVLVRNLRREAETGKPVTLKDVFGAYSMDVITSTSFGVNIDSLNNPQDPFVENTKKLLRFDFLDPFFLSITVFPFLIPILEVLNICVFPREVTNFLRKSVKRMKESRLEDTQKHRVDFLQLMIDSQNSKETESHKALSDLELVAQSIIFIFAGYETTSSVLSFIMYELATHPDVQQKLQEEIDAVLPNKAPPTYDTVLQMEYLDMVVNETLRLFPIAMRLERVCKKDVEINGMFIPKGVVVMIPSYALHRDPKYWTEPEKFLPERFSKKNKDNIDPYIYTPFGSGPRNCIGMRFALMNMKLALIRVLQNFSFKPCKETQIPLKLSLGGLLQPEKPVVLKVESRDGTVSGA
In short: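 CYP3A4 activity: Luciferin-PPXE O-dealkylation, 25uM substrate, 200mM KPO4, RT throughout. Read-out is luciferase luminescence; higher values reflect activation.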

[17] = target: Cytochrome P450 3A4 (Homo sapiens) (UniProt P08684); test: qHTS Assay for Inhibitors and Substrates of Cytochrome P450 3A4 (AID 884); conditions: recombinant CYP3A4, Luciferin-PPXE luminescence; series mostly up to 57.1 µM; also: potency is read from the fitted curve at half-maximal effect; nearly all actives have a fitted effect of over 50% in size
In short: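 Luminescent readout of luciferin produced by CYP3A4 (20 nM) dealkylation of Luciferin-PPXE, 25 uM (its KM). NADPH-driven reaction ran 60 min at RT after 10 min compound preincubation; data scaled to 57 uM ketoconazole as 100% inhibition.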

[18] = measured here: cell count channel max response
[19] = measured here: lipid channel max response

Structure (SMILES)	Potency [1]	activity change, negative = inhibition [2]	Potency [3]	activity change, negative = inhibition [4]	activity, negative = inhibition [5]	Potency [6]	outcome [7]	activity change, negative = inhibition [8]	max response [8, 18] [%]	max response [8, 19] [%]	Potency [9]	Potency [10]	Potency [11]	Potency [12]	Potency [13]	Potency [14]	Potency [15]	Potency [16]	Potency [17]
CN(C)C(=O)c1ccc(-c2cc(Nc3ccccc3)ncn2)cc1	> 11.4 µM (inactive)	-5.39% (inactive)	12.6 µM (active)	4.63% (inactive)	4.86% (inactive)	> 46 µM (inactive)	inactive	6.97% (inactive)	33.4	40.6	14.1 µM (active)	14.1 µM (active)	inactive	inactive	–	–	–	–	–
CC(=O)NCCNc1ncnc2ccc(-c3ccoc3)cc12	–	-5.21% (inactive)	12.6 µM (active)	17.6% (inactive)	3.17% (inactive)	> 46 µM (inactive)	inactive	1.77% (inactive)	-0.704	-3.36	0.891 µM (active)	1 µM (active)	inactive	inactive	> 46 µM (inactive)	inactive	0.355 µM (active)	–	–
COc1cccc(Cn2c(=O)cnc3cncnc32)c1	> 11.4 µM (inactive)	13.8% (inactive)	15.8 µM (active)	-18.4% (inactive)	-2.31% (inactive)	> 9.22 µM (inactive)	inactive	1.18% (inactive)	17.1	17.8	15.8 µM (active)	28.2 µM (active)	–	inactive	> 46 µM (inactive)	–	–	inactive	–
CN(C)C(=O)c1ccc(-c2cc(NCc3cccnc3)ncn2)cc1	> 11.4 µM (inactive)	11.8% (inactive)	20 µM (active)	21.1% (inactive)	21.7% (inactive)	> 46 µM (inactive)	inactive	3.91% (inactive)	24.7	22.9	15.8 µM (active)	14.1 µM (active)	inactive	inactive	> 46 µM (inactive)	inactive	–	inactive	–
CN(C)c1ccc(-c2ccc3ncnc(N(C)C)c3c2)cc1	> 11.4 µM (inactive)	-10.3% (inactive)	0.158 µM (active)	-14.1% (inactive)	-0.741% (inactive)	> 46 µM (inactive)	inactive	1.7% (inactive)	9.5	8.94	3.55 µM (active)	8.91 µM (active)	inactive	inactive	> 46 µM (inactive)	inactive	–	inactive	6.31 µM (active)
CS(=O)(=O)Nc1cccc(-c2ccc3ncnc(NC4CC4)c3c2)c1	–	-14.5% (inactive)	0.631 µM (active)	-15.5% (inactive)	-20.6% (inactive)	> 46 µM (inactive)	inactive	-3.87% (inactive)	-8.29	-10.1	6.31 µM (active)	5.01 µM (active)	inactive	inactive	> 46 µM (inactive)	inactive	4.47 µM (active)	inactive	6.31 µM (active)
